Screening results deposited in PubChem by The Scripps Research Institute Molecular Screening Center.
GPR151 ag = activators of human GPR151, primary screen, cell-based, PathHunter beta-arrestin, luminescence. G-protein coupled receptor 151 (Homo sapiens), Q8TDV0. PathHunter beta-arrestin GPR151 cells. activation, % at 11.2 µM. actives 1% (n = 650,000). AID 1508602, 2020; in the data active = activation above about 4.9%
Target sequence (Q8TDV0 whole entry, looked up): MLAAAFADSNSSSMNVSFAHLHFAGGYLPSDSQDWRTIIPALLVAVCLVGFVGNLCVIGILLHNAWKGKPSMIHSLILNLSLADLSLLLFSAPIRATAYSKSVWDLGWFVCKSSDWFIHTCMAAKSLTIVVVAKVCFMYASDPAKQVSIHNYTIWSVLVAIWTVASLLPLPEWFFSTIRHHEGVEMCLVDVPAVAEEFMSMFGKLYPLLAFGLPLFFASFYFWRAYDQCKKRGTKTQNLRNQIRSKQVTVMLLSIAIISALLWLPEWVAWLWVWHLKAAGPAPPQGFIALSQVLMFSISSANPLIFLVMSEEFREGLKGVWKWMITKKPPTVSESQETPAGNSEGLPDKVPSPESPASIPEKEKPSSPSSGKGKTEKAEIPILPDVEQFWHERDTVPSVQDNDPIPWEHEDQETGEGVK
TEAD-YAP inh = TEAD-YAP interaction inhibition, primary screen, TEAD-YAP interaction inhibitor project, luminescence, HEK-TIYL cells. actives 1.4% (n = 640,000). TEAD-Gal4/YAP UAS-luciferase luminescence. inhibition, % at 9.12 µM. AID 1259422, 2018; in the data active = inhibition above about 32%
MITF inh = MITF inhibitors, primary screen, biochemical, AlphaScreen, human; actives 0.91% (n = 650,000); AlphaScreen MITF homodimerization, bead proximity signal; inhibition, % at 2.6 µM; Microphthalmia-associated transcription factor (Homo sapiens), O75030; in the data active = inhibition above about 50%
FBW7 activator = FBW7 E3 ligase activators, primary screen, biochemical, AlphaScreen, human. F-box/WD repeat-containing protein 7 (Homo sapiens), Q969H0. AlphaScreen FBW7–phospho-cyclin E peptide binding, activator screen. normalized activity (activation), % at 26.1 µM. actives 0.13% (n = 650,000). AID 1259310, 2017; in the data active = normalized activity above about 1.9%;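 note: purified mutant Fbw7 with reduced substrate affinity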
Hits are given with their value; - = inactive. Compounds with a hit are over-represented: about 3.5% of the library has one in this group of screens.

SMILES | GPR151 ag | TEAD-YAP inh | MITF inh | FBW7 activator
CCOc1ccc(-n2c(=S)sc3c2nc(SCC(=O)Nc2ccc(N(C)C)cc2)n2c4ccccc4nc32)cc1 | - | - | - | -
Nc1nc(SCC(=O)NC2CCCCC2)nc2sc3c(c12)CCCC3 | - | 53.4 | - | -
N#C/C(=C\c1cccc([N+](=O)[O-])c1)c1nn(CCO)c(N)c1C#N | - | - | - | -
CCOc1ccc(-c2nn3c(COc4ccccc4)nnc3s2)cc1 | - | - | - | -
CC1=CC(C)(C)N(S(=O)(=O)c2ccc(F)cc2)c2ccc(C)cc21 | - | 44.3 | - | -
CN1C(=O)C(C)(C)c2cc(S(=O)(=O)NC3CC3)ccc21 | - | - | - | -
CCNc1nc(NCC)n2c(SCC(=O)c3ccc(OC)c(OC)c3)nnc2n1 | - | - | 68.7 | -
CC1=C(C(=O)OCCOc2ccccc2)C(c2cccc(Cl)c2)C2=C(CC(C)(C)CC2=O)N1 (stereo unspecified) | - | - | - | -
CCOC(=O)C1=C(C)NC2=C(C(=O)CCC2)C1c1ccc2c(c1)OCO2 (stereo unspecified) | - | - | - | -
CCc1nn(CC(=O)N2CCC(C(N)=O)CC2)c(=O)c2cc3occc3n12 | - | - | - | -
Cc1ccc(-c2cc3nccc(C4CCNCC4)n3n2)cc1 | - | - | - | -
Cc1ccn(S(=O)(=O)c2ccc(C)c(N3CCCC3=O)c2C)n1 | - | - | - | 2.0
O=C(Nc1ccc(S(=O)(=O)N2CCC(c3nc4ccccc4[nH]3)CC2)cc1)c1ccccc1F | - | 40.3 | - | -
CC(=O)Nc1ccc(NC(=O)c2ccc(F)cc2)nc1 | - | - | - | -
COc1cc(C(=O)O)c(-n2c(C)ccc2C)cc1OC | - | - | 72 | -
Cc1cc(NC(=O)Nc2ccccc2)ccc1N1CCCCC1=O | - | 37.3 | - | -
COc1cc(C(=O)NN=C2CCCCCC2)cc(OC)c1OC | - | 59.9 | - | -
CCCS(=O)(=O)c1ncc(Cl)c(C(=O)Nc2ccc(C(=O)OC)cc2)n1 | - | 42.8 | - | -
COc1cc(C(=O)Nc2cccc([N+](=O)[O-])c2)cc(OC)c1OC | - | - | - | -
CC(=O)c1cccc(Nc2c3c(nc4ccccc24)CCC3)c1 | - | 56 | - | -
COc1cc(C2C=C(c3ccc4c(c3)OCO4)Nc3ncnn32)cc(OC)c1OC (stereo unspecified) | - | 64 | - | -
CCCCNC(=O)c1c(O)c2c([nH]c1=O)CCCC2 | - | - | - | -
O=C1CCCC2=C1C(c1cccs1)Nc1ccc(C(=O)c3ccccc3)cc1N2 (stereo unspecified) | - | 55 | - | -
O=C(NCc1nnc(SCc2cccc(F)c2)o1)c1ccccc1 | - | 56 | - | -
COc1ccc(OCC(=O)N/N=C/c2ccc(OCC(=O)O)c(OCC(=O)O)c2)cc1 | - | - | - | -
SMILES | GPR151 ag | TEAD-YAP inh | MITF inh | FBW7 activator
N#Cc1cc([N+](=O)[O-])ccc1NC(=O)COC(=O)/C=C/c1ccc2c(c1)OCO2 | - | - | - | -
CCN(CC)c1ccc2c(c1)OC(N)=C(C#N)C2c1cccnc1 (stereo unspecified) | - | 54 | - | -
CN(C)CCNC(=O)c1ccc(-c2ccccc2)cc1 | - | 35 | - | -
COc1ccc(CCNc2cc(C)nc(N3CCOCC3)n2)cc1 | - | - | - | -
OC1CCN(c2ncn(-c3ccc(Nc4nccc(-c5cccc(N6CCOCC6)c5)n4)cc3)n2)CC1 | - | 82 | - | -
O=C(Nc1ccc2scnc2c1)c1ccc2ccccc2c1 | - | 66 | - | -
O=C(c1ccccc1-c1ccccc1)N1CCN(c2ccccn2)CC1 | - | 52 | - | -
O=C(O)CCNC(=O)c1ccccc1Cl | - | - | - | -
CC1(C)CC(=O)C([N+](=O)[O-])=C(NCc2ccccc2)C1 | - | - | - | -
CN1C(=O)c2ccc(C(=O)NCc3ccc4c(c3)OCO4)cc2C1=O | - | - | - | -
CC(Sc1nnc(N)s1)C(=O)Nc1nccs1 (stereo unspecified) | - | - | - | -
COc1ccc(C2C(C(=O)Nc3cc(OC)c(OC)c(OC)c3)c3ccccc3C(=O)N2C)cc1 (stereo unspecified) | - | 54 | - | -
CCOC(=O)C(=Cc1ccc(O)cc1)C(=O)OCC | - | - | - | -
O=C(Nc1ccc(Br)cn1)c1ccccc1[N+](=O)[O-] | - | 54 | - | -
O=c1c2cccc3c2c(nn1Cc1ccccc1Cl)-c1ccccc1-3 | - | - | - | -
Cc1cc(Nc2ccc(N3CCOCC3)cc2)nc(Nc2ccc(N3CCOCC3)cc2)n1 | - | - | - | -
Nc1nc(Nc2ccc3ncccc3c2)nc2c1ncn2-c1ccsc1 | - | - | - | 38
NC(=O)c1sc2nc3cc4c(cc3cc2c1N)OCCO4 | - | 97 | - | -
O=C(Cn1c2ccccc2c2cn[nH]c(=O)c21)NCCCN1CCOCC1 | - | - | - | -
COc1ccc(N2CCN(C(=O)CCNC(=O)Cn3cnc4sc5c(c4c3=O)CCCC5)CC2)cc1 | - | - | - | -
COc1cc(Nc2nc(Nc3ccc(N4CCOCC4)cc3)ncc2C)cc(OC)c1OC | - | 66 | - | -
COC(=O)c1nn(-c2ccc3c(c2)CCN3C(C)=O)cc1O | - | 94.5 | - | -
Nc1c(C(=O)Nc2ccc(Oc3ccccc3)cc2)nnn1Cc1ccccc1 | - | - | - | -
COC(CNC(=O)c1ccc2c(c1)N=C(C)c1cc(Cl)ccc1S2)OC | - | 38 | - | -
O=C(NCc1ccc(F)cc1)c1ccc(N2CC3CC(C2)c2cccc(=O)n2C3)c(NC(=O)c2ccc(F)cc2)c1 (stereo unspecified) | - | 84 | - | -
SMILES | GPR151 ag | TEAD-YAP inh | MITF inh | FBW7 activator
O=C(O)CNC(=O)Cn1cnc2sc3c(c2c1=O)CCCC3 | - | - | - | -
O=C(NCc1ccccn1)C1(c2cc(-c3cccs3)on2)CC1 | - | - | - | -
Nc1nc(Nc2ccccc2)nc2c1ncn2-c1ccsc1 | - | 37 | - | -
CC(C)(C)c1ccc(C(=O)NC(=S)Nc2ccc(S(N)(=O)=O)cc2)cc1 | - | - | - | -
COc1cc(C(=O)N2CCN(C3CCCC3)CC2)cc(OC)c1OC | - | - | - | -
COCCCNC(=O)/C(C#N)=C/c1c(Oc2cc(C)cc(C)c2)nc2c(C)cccn2c1=O | - | 33 | - | -
COc1ccc2c(c1)C=C/C(=C\c1cccc[n+]1C)N2C | - | 80 | - | -
CC1=C/C(=C/c2ccco2)C(=O)O1 | - | - | 65 | -
COc1ccc(C(=O)COC(=O)CCC(=O)Nc2ccc(Oc3ccccc3C)cc2)cc1 | - | - | - | -
COc1ccc(C(NC(=O)c2cccnc2)c2cc(Cl)c3cccnc3c2O)cc1 (stereo unspecified) | - | 40 | - | -
Cc1cccc(Cc2cnc(NC(=O)CCc3ccc(C)o3)s2)c1 | - | 32 | - | -
